Source: PubChem BioAssay (NCI)
“And” between values parts separate entries of the source, which are not always exact repeats. Equal entries are not always repeated. The panel holds about 83,000 compounds, 20% with a hit somewhere; the sample as a whole holds those more often.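 For each line, cells grew in 96-well plates with the test compound present at a single concentration for 48 hours.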 The source made the active and inactive calls. The calls were made as follows: active = growth percent below 10; inactive = the rest.

Experiments:
Assay in all cases: NCI-60 one-dose screen, 48 h (100 = growth as untreated, 0 = no growth, -100 = all killed)
Conditions in all cases: 10 µM unless noted
[1] = tested on: HCT-15 colon
[2] = tested on: HT29 colon
[3] = tested on: SNB-75 CNS
[4] = tested on: SNB-19 CNS
[5] = tested on: U251 CNS
[6] = tested on: PC-3 prostate
[7] = tested on: SK-MEL-5 melanoma
[8] = tested on: UACC-62 melanoma
[9] = tested on: LOX IMVI melanoma
[10] = tested on: SK-MEL-28 melanoma

Row | Structure (SMILES) | growth [1] | growth [2] | growth [3] | growth [4] | growth [5] | growth [6] | growth [7] | growth [8] | growth [9] | growth [10]
1 | C=CCN1C(=O)c2ccccc2C1=O | 109% (inactive) | 122% (inactive) | 95.9% (inactive) | 98.1% (inactive) | 101% (inactive) | 96.6% (inactive) | 101% (inactive) | 90.8% (inactive) | 94.7% (inactive) | 108% (inactive)
2 | Cc1cnc(N)s1 | 105% (inactive) | 100% (inactive) | 71.5% (inactive) | 91.4% (inactive) | 95.5% (inactive) | 88.9% (inactive) | 97.5% (inactive) | 90.7% (inactive) | 98.6% (inactive) | 99.1% (inactive)
3 | COC(=O)CCOc1ccccc1 | 101% (inactive) | 97.9% (inactive) | 61.1% (inactive) | 99.5% (inactive) | 96% (inactive) | 85.3% (inactive) | 95.5% (inactive) | 99% (inactive) | 91.3% (inactive) | 123% (inactive)
4 | CC(=O)Nc1ccc(OC(C)=O)cc1 | 13.5% (inactive) and 102% (inactive) | -0.769% (active) and 105% (inactive) | 37.6% (inactive) and 94.3% (inactive) | 35.2% (inactive) and 111% (inactive) | 11.7% (inactive) and 102% (inactive) | 11.5% (inactive) and 92.8% (inactive) | 92.8% (inactive) | 18.5% (inactive) and 108% (inactive) | -24% (active) and 100% (inactive) | 82.6% (inactive) and 110% (inactive)
5 | CCOc1ccc(/C=C\C(=O)O)cc1 | 105% (inactive) | 105% (inactive) | 104% (inactive) | 106% (inactive) | 103% (inactive) | 102% (inactive) | 108% (inactive) | 109% (inactive) | 105% (inactive) | 107% (inactive)
6 | OCCCc1ccccc1 | 100% (inactive) | 94.9% (inactive) | 88.7% (inactive) | 99.3% (inactive) | 95.6% (inactive) | 100% (inactive) | 103% (inactive) | 96.2% (inactive) | 107% (inactive) | 108% (inactive)
7 | CC(=O)Nc1cscc1NC(C)=O | 106% (inactive) | 96.2% (inactive) | 93.2% (inactive) | 92.6% (inactive) | 98.9% (inactive) | 103% (inactive) | 99.3% (inactive) | 93.7% (inactive) | 98.6% (inactive) | 104% (inactive)
8 | CCCCCCCCCCCCCCCCC(=O)O | 102% (inactive) | 97.7% (inactive) | 101% (inactive) | 105% (inactive) | 98% (inactive) | 104% (inactive) | 100% (inactive) | 101% (inactive) | 98.4% (inactive) | 117% (inactive)
9 | C/C(CC(C)C)=N/NC(N)=S | 79.4% (inactive) | 56.1% (inactive) | 99.3% (inactive) | 107% (inactive) | 79.3% (inactive) | 93.4% (inactive) | 99.5% (inactive) | 105% (inactive) | 95.4% (inactive) | 106% (inactive)
10 | C/C=C/C(=O)OCCCCCCCCCCCC | 123% (inactive) | 92.6% (inactive) | 101% (inactive) | 85.2% (inactive) | 98.6% (inactive) | 101% (inactive) | 97.7% (inactive) | 91.6% (inactive) | 106% (inactive) | 114% (inactive)
11 | NC(=O)Cc1nc(O)cc(=O)[nH]1 | 96.9% (inactive) | 93.2% (inactive) | 88.1% (inactive) | 96.9% (inactive) | 89.4% (inactive) | 76.2% (inactive) | 104% (inactive) | 98% (inactive) | 105% (inactive) | 113% (inactive)
12 | O=COCCCc1ccccc1 | 107% (inactive) | 95.9% (inactive) | 109% (inactive) | 96.7% (inactive) | 94.5% (inactive) | 94.4% (inactive) | 98.2% (inactive) | 88.7% (inactive) | – | 108% (inactive)
13 | Cc1c(Cl)cc(Cl)c(N)c1Cl | 104% (inactive) | 108% (inactive) | 91.2% (inactive) | 109% (inactive) | 99.4% (inactive) | 92.2% (inactive) | 106% (inactive) | 105% (inactive) | – | 110% (inactive)
14 | O=C(O)C(Cc1ccc(OS(=O)(=O)Cc2ccccc2)cc1)NS(=O)(=O)Cc1ccccc1 (stereo unspecified) | 99.5% (inactive) and 108% (inactive) | 101% (inactive) and 119% (inactive) | 85.7% (inactive) and 94.9% (inactive) | 96.6% (inactive) and 105% (inactive) | 104% (inactive) | 123% (inactive) and 101% (inactive) | 97.5% (inactive) and 108% (inactive) | 108% (inactive) and 97.9% (inactive) | – | 108% (inactive) and 116% (inactive)
15 | O=C(O)c1ccc2c3ccc(C(=O)O)c4c(C(=O)O)ccc(c5ccc(C(=O)O)c1c25)c43 | 108% (inactive) | 111% (inactive) | 85.4% (inactive) | 96.8% (inactive) | 106% (inactive) | 101% (inactive) | 102% (inactive) | 90.9% (inactive) | – | 112% (inactive)
16 | Nc1nc(-c2ccccn2)cc(-c2cc(-c3ccccn3)nc(N)n2)n1 | 97% (inactive) | 120% (inactive) | 143% (inactive) | 101% (inactive) | 109% (inactive) | 99.3% (inactive) | 105% (inactive) | 102% (inactive) | – | 113% (inactive)
17 | CN(C)CC(CN(C)C)C(O)c1ccccc1 (stereo unspecified) | 99.3% (inactive) | 100% (inactive) | 94.5% (inactive) | 109% (inactive) | 99.5% (inactive) | 101% (inactive) | 106% (inactive) | 106% (inactive) | – | 105% (inactive)
18 | O=C(/C=C/C=C/c1ccc2c(c1)OCO2)N1CCCCC1 | 101% (inactive) and 95.3% (inactive) | 99.5% (inactive) and 87.6% (inactive) | 112% (inactive) and 99.4% (inactive) | 97.2% (inactive) and 99.6% (inactive) | 95.1% (inactive) and 102% (inactive) | 97.7% (inactive) and 90% (inactive) | 97.7% (inactive) and 97.9% (inactive) | 92% (inactive) and 90% (inactive) | 97.7% (inactive) and 101% (inactive) | 129% (inactive) and 94.1% (inactive)
19 | COc1cc(NCCCCCCCNC(C)C)c2nccc(C)c2c1 | 89.2% (inactive) and 58.5% (inactive) | 53.7% (inactive) and 14.2% (inactive) | 74.4% (inactive) and 61.1% (inactive) | 90.9% (inactive) and 74.2% (inactive) | 80.8% (inactive) and 61.3% (inactive) | 58.1% (inactive) and 75.9% (inactive) | 84.3% (inactive) and 64.8% (inactive) | 88.2% (inactive) and 3.49% (active) | – | 105% (inactive) and 91.4% (inactive)
20 | Cc1cccc(Cl)c1N | 109% (inactive) | 109% (inactive) | 100% (inactive) | 108% (inactive) | 108% (inactive) | 95.5% (inactive) | 110% (inactive) | 103% (inactive) | – | 106% (inactive)
21 | CCC(=O)Oc1ccc(OCc2ccccc2)cc1 | 103% (inactive) and 97% (inactive) | 98.7% (inactive) and 91.2% (inactive) | 98.2% (inactive) and 105% (inactive) | 97.7% (inactive) and 96.5% (inactive) | 87.7% (inactive) and 80.8% (inactive) | 77.6% (inactive) and 58.7% (inactive) | 84.1% (inactive) and 73.6% (inactive) | 81.8% (inactive) and 79.9% (inactive) | – | 122% (inactive) and 111% (inactive)
22 | CCOC(=O)C(N)Cc1cc(I)c(O)c(I)c1 (stereo unspecified) | 107% (inactive) and 96.6% (inactive) | 105% (inactive) and 104% (inactive) | 102% (inactive) and 83.8% (inactive) | 109% (inactive) and 95.9% (inactive) | 104% (inactive) and 110% (inactive) | 98.3% (inactive) and 89.8% (inactive) | 105% (inactive) and 108% (inactive) | 101% (inactive) and 97% (inactive) | 110% (inactive) and 105% (inactive) | 111% (inactive) and 116% (inactive)
23 | CCOC(=O)c1csc(N)n1 | 101% (inactive) and 100% (inactive) | 103% (inactive) and 96.8% (inactive) | 84.5% (inactive) and 86% (inactive) | 89.9% (inactive) and 96.8% (inactive) | 111% (inactive) and 86.7% (inactive) | 95.4% (inactive) and 94.5% (inactive) | 108% (inactive) and 101% (inactive) | 93.3% (inactive) and 94.2% (inactive) | 105% (inactive) and 99.1% (inactive) | 98.9% (inactive) and 106% (inactive)
